Test results reported in PubChem BioAssay (EPA / NIEHS).
Active and inactive are the calls of the source. The calls were made as follows: active = hit-call score of the fitted dose curve at least 0.9, where 1 is the maximum; inconclusive = response in the unintended direction; inactive = score below 0.9.

Target: human Dual Specificity Protein Phosphatase 3 (DUSP3), DUSP3 (gene 1845) (UniProt P51452)
Assay: NVS_ENZ_hDUSP3: NovaScreen (NVS) Enzymatic Assay for human Dual Specificity Protein Phosphatase 3 (DUSP3) (AID 2283152)
Experimental: NVS_ENZ_hDUSP3 is a biochemical, single-readout assay that uses extracted gene-proteins in a cell-free assay. Measurements were taken 0 hour after chemical dosing in a 96-well plate.NVS_ENZ_hDUSP3 is one of one assay component(s) measured or calculated from the NVS_ENZ_hDUSP3 assay. It is designed to make measurements of enzyme activity, a form of enzyme reporter, as detected with fluorescence intensity signals by Fluorescence technology.Data from the assay component NVS_ENZ_hDUSP3 was analyzed into 1 assay endpoint. This assay endpoint, NVS_ENZ_hDUSP3, was analyzed in the positive analysis fitting direction relative to DMSO as the negative control and baseline of activity. Using a type of enzyme reporter, loss-of-signal activity can be used to understand changes in the enzymatic activity as they relate to the gene DUSP3. Furthermore, this assay endpoint can be referred to as a primary readout, because this assay has produced multiple assay endpoints where this one serves a enzymatic activity function. To generalize the intended target to other relatable targets, this assay endpoint is annotated to the phosphatase intended target family, where the subfamily is dual-specific phosphatase.
Binding assays used specific radioligands (tritiated, iodinated) with non-radioactive competitive displacement ligands in agonist or antagonist protocols (as indicated) and various reference compounds and inhibitors to titrate specific binding to receptors and transporters. Most enzyme assays (CYPs, kinases, phosphatases, proteases, HDACs) used recombinant protein and specific substrates (fluorescence mostly, some colorimetric and radioactive) and inhibitors, followed by a biochemical separation of substrate and product. All assays for the biochemical HTS were initially run in duplicate at a single concentration (10 uM for CYP450 assays and 25 uM for all others). […] Each assay was run with positive and negative controls, and concurrent controls on every plate. The follow-up (secondary) screen tested active chemical-pairs in concentration series, as well as a few additional assays not tested in the primary screen, some selected negative inactives, and several cases re-run in the concentration series for confirmatory purposes.

human Dual Specificity Protein Phosphatase 3 (DUSP3), DUSP3 (gene 1845), sequence (P51452 whole entry, looked up): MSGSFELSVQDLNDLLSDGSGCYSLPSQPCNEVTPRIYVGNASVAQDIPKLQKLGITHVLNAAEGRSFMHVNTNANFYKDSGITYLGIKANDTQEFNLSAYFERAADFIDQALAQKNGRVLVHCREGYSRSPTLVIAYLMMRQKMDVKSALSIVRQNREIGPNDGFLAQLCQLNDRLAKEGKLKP

Row | SMILES | AC50 | outcome
1 | C=C(C)C(=O)[O][Sn]([CH2]CCC)([CH2]CCC)[CH2]CCC | 10.9 µM (active) | –
2 | COP(=S)(OC)Oc1c(Cl)cc(C)cc1Cl | 20.9 µM (active) | –
3 | O=C(O)C(F)(F)C(F)(F)C(F)(F)C(F)(F)C(F)(F)C(F)(F)C(F)(F)C(F)(F)C(F)(F)C(F)(F)F | 2.72 µM (active) | –
4 | ClC1(Cl)C2(Cl)C3(Cl)C4(Cl)C(Cl)(Cl)C5(Cl)C3(Cl)C1(Cl)C5(Cl)C24Cl (stereo unspecified) | – | inactive
5 | CCOP(=S)(OCC)SCSP(=S)(OCC)OCC | 6.76 µM (active) | –
6 | COP(=S)(OC)Oc1cc(Cl)c(Cl)cc1Cl | 11.8 µM (active) | –
7 | CCOP(=S)(OCC)Oc1nc(Cl)c(Cl)cc1Cl | 6.51 µM (active) | –
8 | COP(=S)(OC)Oc1ccc(S(=O)(=O)N(C)C)cc1 | 7.43 µM (active) | –
9 | Nc1ncc([N+](=O)[O-])s1 | 2.36 µM (active) | –
10 | COc1cc(-c2ccc(N)c(OC)c2)ccc1N | 7.49 µM (active) | –
11 | Nc1cccc2ccccc12 | 17 µM (active) | –
